The list is not random: actives were taken first. Their share in the collection is about 1.3%.
PKM2 act = activators of human pyruvate kinase M2. Potency, µM (doses to about 57.5 µM), usual class: activators. 0.34% of 260,000 active. AID 1631. purified PKM2, Kinase-Glo ATP luminescence, activation; response scale: 0% is enzyme alone, no compound; further: nearly all actives have a fitted effect of over 55% in size
Target sequence (P14618 whole entry, looked up): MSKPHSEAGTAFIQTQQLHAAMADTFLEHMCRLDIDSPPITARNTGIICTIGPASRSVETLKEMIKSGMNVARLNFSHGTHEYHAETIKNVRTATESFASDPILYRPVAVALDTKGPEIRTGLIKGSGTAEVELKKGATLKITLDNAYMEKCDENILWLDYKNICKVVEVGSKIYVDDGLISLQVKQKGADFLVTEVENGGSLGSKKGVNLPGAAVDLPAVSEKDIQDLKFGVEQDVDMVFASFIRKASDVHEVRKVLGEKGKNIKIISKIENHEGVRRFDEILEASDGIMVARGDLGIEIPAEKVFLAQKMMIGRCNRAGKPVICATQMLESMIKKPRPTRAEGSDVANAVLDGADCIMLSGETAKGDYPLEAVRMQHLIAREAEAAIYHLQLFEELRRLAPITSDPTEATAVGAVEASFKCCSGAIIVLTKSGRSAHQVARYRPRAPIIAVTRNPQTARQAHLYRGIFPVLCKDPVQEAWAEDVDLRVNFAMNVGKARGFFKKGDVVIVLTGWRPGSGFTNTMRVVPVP
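hPK-M2, >95% pure; 0.1 mM ADP / 0.5 mM PEP final; imidazole pH7.2 buffer w/ 7 mM MgCl2, 50 mM KCl; 1 h RT; Kinase-Glo lum. Intermediate enzyme activity for dual inhibitor/activator qHTS.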
TrxR1 inh = blocks rat thioredoxin reductase 1 | recombinant rTrxR1, NADPH fluorescence consumption, selenite substrate | Potency, µM (top dose mostly 114 µM), most hits filed as inhibitors | 1% of 390,000 active; further: nearly all actives have a fitted effect of over 65% in size
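Rat TrxR1 (90 nM in the dispensed reagent) was pre-reduced with 400 uM NADPH for 5 min at room temperature, then incubated with compound for 15 min. After 400 uM selenite was added, NADPH fluorescence (Ex 340/Em 450 nm) was followed for 8 min.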
Apoferritin bind = binds horse apoferritin like a general anesthetic; P02791; 0.074% of 350,000 active; AID 485281; Potency, µM (top dose mostly 77.5 µM), usual class: inhibitors; apoferritin/1-aminoanthracene competitive binding, fluorescence; further: nearly all actives have a fitted effect of over 20% in size
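Probe: 1-aminoanthracene (50% saturated, PBS). Protein: horse-spleen apoferritin, 10 uM. Incubation: 10 min, room temperature. Detection: 380 nm excitation, 535 nm emission. Analysis: normalized response, four-parameter Hill.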
IDH1 R132H inh = blocks human mutant IDH1 R132H enzyme; O75874; AID 602179; 0.093% of 390,000 active; IDH1-R132H enzyme, NADPH consumption, diaphorase/resazurin fluorescence; Potency, µM (top dose mostly 76.6 µM), usual class: inhibitors; further: nearly all actives have a fitted effect of over 65% in size
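IDH1-R132H (0.5 ug/mL) preincubated 30 min with compound, then NADPH (0.016 mM) and alpha-KG (2 mM) added; 80 min at RT, pH 7.5. Remaining NADPH coupled via diaphorase/resazurin to fluorescence (540/590 nm); concentration-response curves normalized to no-enzyme control.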
TrxR1 substrate = substrates of rat thioredoxin reductase 1; Potency, µM (series often up to 114 µM); purified TrxR1 substrate turnover, NADPH consumption readout; O89049; 0.01% of 390,000 active; AID 588456; further: nearly all actives have a fitted effect of over 50% in size
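Rat TrxR1, dispensed at 90 nM, was prereduced with 400 uM NADPH (final) for 5 min at ~22 deg C, then incubated with compound 15 min before 400 uM selenite. A first-read NADPH fluorescence drop versus no-compound background flagged substrates.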
GALK inh = inhibitors of human galactokinase; Purified GALK, Kinase-Glo residual ATP luminescence; AID 1868; Potency, µM (titrated, usually from 57.5 µM), most hits filed as inhibitors; 0.007% of 270,000 active; P51570
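Human GALK (5 nM) with 35 uM ATP and 100 uM galactose in 20 mM HEPES pH 8.0, 5 mM MgCl2, 60 mM NaCl, 1 mM DTT, 0.01% BSA. After 1 h at room temperature, leftover ATP was read by Kinase-Glo Plus luminescence.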
Numbers stand for hits; i = inactive; ? = inconclusive; nt = no result shown; ! = not confirmed by another sample; [ ] = dose if it differs, or a comment. The call rests on the fitted dose curve; in most records, active means well fitted curve in the direction sought with a large enough effect; inconclusive means small, poorly fitted or top-dose-only effect, or another doubt; inactive means no such curve, though single readings can be large; an effect the other way counts as inactive or inconclusive.

SMILES	PKM2 act	TrxR1 inh	Apoferritin bind	IDH1 R132H inh	TrxR1 substrate	GALK inh
O=C(COc1ccccc1)N1CCN(S(=O)(=O)c2cccs2)CC1	7.94µM	i	i	i	i	i
CC(=O)c1ccc(OCCCN2CCCCC2)cc1	i	i	i	i	i	i
O=C(C[n+]1cccc(Br)c1)c1ccc(F)cc1	nt	i	nt	nt	i	nt
Nc1ncnc2c1nc(Sc1ccc(Cl)cc1)n2[C@H]1OC2COP(=O)(O)O[C@@H]2C1O (some centres not stated)	nt	i	nt	nt	i	nt
CCCCCCCNC(=O)C1(CC2CC(c3ccccc3)=NO2)CCNCC1 (configuration not stated)	nt	?	nt	i	i	nt
CCn1cc(S(=O)(=O)c2ccc(C)cc2C)c(=O)c2cc(F)c(N3CCCCC3)cc21	nt	i	i	i	i	nt
CCN(CC)c1nc(NC2CCN(C)CC2)c2cc(OC)c(OC)cc2n1	nt	i	nt	nt	i	nt
COCCn1c(SCC(=O)Nc2ccc(F)c(Cl)c2)nc2c(oc3ccccc32)c1=O	nt	i	i	i	i	nt
COc1cc2oc(=O)c(CC(=O)N3CCCCC3)c(C)c2cc1OC	nt	16µM	i	i	i	nt
CC(N=Cc1cccc(O)c1O)c1ccccc1 (configuration not stated)	i	40µM	i	i	i	i
O=C1C=C(c2ccccc2)C(=O)N1Nc1ccccc1	i	3.16µM	?	i	i	i
CC(=O)O[C@@H]1[C@@]2(C)O[C@H]2CC[C@]23O[C@H]2[C@H](OC3=O)C2=C(C)C(=O)O[C@@]21O	i	50µM	i	i	i	nt
CC1(C)O[C@@H]2C[C@H]3[C@@H]4CCC5=CC(=O)C=C[C@]5(C)[C@@]4(F)[C@@H](O)C[C@]3(C)[C@]2(C(=O)CO)O1	i	i	i	i	i	i
Cc1cc(Sc2nnc(N)s2)c2ccccc2n1	?	8.9µM	i	i	i	i
O=S(=O)(c1ccccc1)c1nc(-c2ccccc2)oc1N1CCCCC1	i	45µM	i	i	i	i
CCOC(=O)c1cccc(NC(=O)c2ccc3c(Cl)c4c(nc3c2)CCC4)c1	nt	i	i	i	i	nt
COC1CCN(Cc2c(C(=O)N3CCc4ccccc4C3)nc3ccc(Cl)cn23)CC1	i	i	i	i	i	i
COc1cccc(C(C2=C(O)CC(C)(C)CC2=O)C2C(=O)CC(C)(C)CC2=O)c1 (configuration not stated)	i	44.7µM	i	i	i	i
O=C(O)CCCN1C(=O)/C(=C\c2ccc(-c3nc4ccccc4s3)o2)SC1=S	i	50µM	i	i	i	i
COc1cc2c(NC3CCN(C)CC3)nc(N3CCCN(C)CC3)nc2cc1OCCN(C)C	nt	i	nt	nt	i	nt
Cn1c(Cc2ccccc2)nnc1SCC(=O)N1CCN(c2ccccc2)CC1	12.6µM	i	i	i	i	i
CCOc1ccc(-n2c(=O)c3c(C)c(C)sc3n(CC(=O)C(C)(C)C)c2=O)cc1	nt	i	i	nt	i	nt
COc1ccc(CNC(=O)c2cc(-c3cccc(Cl)c3)on2)cc1	nt	i	?	i	i	nt
CC(=O)c1c(C)[nH]c(C(=O)Nc2ccc(C)c(S(=O)(=O)Nc3ccc(C)cc3C)c2)c1C	17.8µM	i	i	i	i	i
COc1cc(/C=C2\C(=O)ON=C2c2ccccc2)cc(Cl)c1O	i	16µM	i	i	i	i
SMILES	PKM2 act	TrxR1 inh	Apoferritin bind	IDH1 R132H inh	TrxR1 substrate	GALK inh
CCN(CC)CCN(C(=O)CCS(=O)(=O)c1ccccc1)c1nc2cc(OC)c(OC)cc2s1	i	11.2µM	i	i	i	i
COC(=O)C1=C(C)N(C)C(=O)/C1=C\c1ccco1	i	25.1µM	i	i	i	i
CCOC(=O)N1CCN(CCC(=O)c2ccc(OC)cc2)CC1	i	3.55µM	i	i	i	i
COc1cc(C2c3c(-c4cc(C)ccc4O)n[nH]c3C(=O)N2Cc2cccnc2)cc(OC)c1OC (configuration not stated)	nt	i	i	i	i	nt
CC[C@@]1(c2ccccc2)C(=O)N(C(=O)OC)N1C(=O)OC	i	1.3µM	i	i	i	nt
O=C(Cn1sc2ccccc2c1=O)Nc1ccccc1	nt	nt	nt	i	nt	nt
Cc1ccc(/C=C/C(=O)Nc2nccs2)o1	i	45µM	i	i	i	i
O=C(O)CC(C(=O)O)N1C(=O)/C(=C/C=C/c2ccco2)SC1=S (configuration not stated)	i	20µM	i	i	i	i
